Reference: the supplement of paper PMC6555819

Test system: VDR:RXRa (NR concentration 270 nM, RXRa partner concentration 90 nM)
Experiment: PBM binding z-score (relative to random genomic background probes); higher = stronger binding; sequences stand for … in GC…GCGATTGACAGCGTAGAATGAAGG
Method: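 Protein-binding microarray (Agilent 4x180K custom design, double-stranded 60-nt probes: 5' GC cap, 34-nt variable region, 24-nt constant primer region; full probe sequence given). Purified or IVT nuclear receptor:RXRα heterodimers (3:1 NR:RXRα, mostly 270:90 nM) or homodimers were incubated for 1 h in PBS with 2% milk and no ligand, then detected with Alexa488 antibodies. Fluorescence from o1-orientation probes (~5 replicates averaged) was converted to z-scores against 500 random hg19 background probes. Variable regions are seed direct-repeat (DR0–DR5) sites, all their single-nucleotide variants and half-site ablations.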

First: CCTACTGGGGCAAAGGTTACCATACTCAGTACGA
Second: ACCGAAAGGTCGAGGTGAGTATAGAGAAAGGGAA
The PBM binding z-score of the first is lower: 1.86 for the first, 2.82 for the second.

Compared with TCATATAGGTCAACAGGTGAAAGTCCGTAAGTTA, CCAGACCGGTGAAAGGTAACTCAGTCTGGTACGC is lower in PBM binding z-score: 4.41 for the first, 0.137 for the second.

Compared with GCTGCTAGGTCACCTGATGGTCAGCTAAAGCTCG, ACTATAAGTTGACTTAGGGCAACCGATACGACGC is lower in PBM binding z-score: 1.31 for the first, 0.769 for the second.

First: TGAATGAGGTCATAAGATCAGGGAACGTTGCAAA
Second: GCTGCTAGGTCAGCTGATGGTCAGCTAAAGCTCG
The PBM binding z-score of the first is higher: 4.71 for the first, -0.126 for the second.

Going from CGAACTAGGTAATCCAGGACAGTGAATACATTGA to GCTAGTAGTTGAAAGGGCAACCGAATGATTCTCG, the PBM binding z-score falls from 0.209 to 0.183.

Compared with TCATATAGGTCAAGGTGAAAGTCGAACGATATGA, AGTCAAAGTTAACTAGGTAACGTAAGATTCAGCT is lower in PBM binding z-score: 2.94 for the first, -0.0453 for the second.

Going from CAAACTAGGTGAAAGGTCAAAGTCGAGCCAACCA to TAGCCGAGGTCAGATCGGGCCAGTATACGCTATA, the PBM binding z-score falls from 5.23 to 4.26.

Going from CAAACTACGTCACGAAAGGTCAAAGTCGAATGAC to ATCGCTAGGTAAGACTCAGTTCAGTGAAGAACGC, the PBM binding z-score falls from 4.91 to -0.0263.

First: ATCTTTAGGTAAAGATAGTTCAGTGAATGCAAAT
Second: CGAACTAGGTCATCCAGGATAGTGAATACATTGA
The PBM binding z-score of the first is lower: 0.897 for the first, 3.02 for the second.

First: GTGCCAAGGTGAATAGGTCGTTGATGAGTAGGCG
Second: AGTCAAAGTGCACTAGGTAACGTAAGATTCAGCT
The PBM binding z-score of the first is higher: 0.576 for the first, 0.166 for the second.

First: GATACAGGGTCAGCTAGAGGCCAGAGTCTGGAAA
Second: ATCTCTAGGTAACAAGTACAGTGAAAGAGAGGAC
The PBM binding z-score of the first is higher: 3.26 for the first, 0.429 for the second.

Going from CATACAGGGCCAGCTAGGCCAGAGTAGGGACGGC to CGAACGAGGGCATGAGTTGATAGGAAATGCCGAT, the PBM binding z-score rises from -0.78 to 1.13.

First: TAGCCTAGGTCATGGGTCAGTATACCACGCGAAC
Second: GCGACTGGGGCAAAGCAGGATACCATAAGGTTGG
The PBM binding z-score of the first is higher: 3.31 for the first, -0.613 for the second.

Going from ATCTCTTGGTAACCAAGTTCAGTGAATGCCGAAC to AGAATGAGGTTACCAAAGATCAGGGAAACGCTTG, the PBM binding z-score falls from 2.38 to 1.37.

Going from CCTCGGCGGACAGAAGGTCAGAGCTGTCCGCTTT to ACTGGCAGGCCAAGGGTCACTCAAGATTAGTCCG, the PBM binding z-score rises from 0.473 to 2.69.

First: CCTTACGGGTCACTGACGGGTTATAGCATTTGGA
Second: TGAATGAGGCTATAAGATCAGGGAACGTTGCAAA
The PBM binding z-score of the first is higher: 3.7 for the first, -0.38 for the second.

Compared with GCAGACAGGTGAAACGCAGGTAAGTCAGGGTGGC, GGAACGAGGGCATTCGAGGTGATAGCATGGCGAT is higher in PBM binding z-score: -0.562 for the first, 2.4 for the second.

Going from TCTCGGAGGACACGAAGGTTAGAGCTTTCCAGAG to TTACCAAGGTGAGCTGTGGTCGTTGATCCAACTC, the PBM binding z-score falls from 0.237 to -0.311.

Going from ATCTCTAGGTAAAGGTTCAGTGAATCCCGAGGAT to TCTATTAGTTGTAGGGCAACCGACGAGTCCGTTT, the PBM binding z-score falls from 1.09 to 0.713.

Going from CAGCCTAGGTCAGCGCCAGTATAGGAGGAACGTT to GATACAGGGGCAGCTAGAGGCCAGAGTATGGAAA, the PBM binding z-score falls from 0.303 to -0.219.
